Data reported in PubChem BioAssay (NCATS).
Several values for one entry are separate records, joined by “and”; a condition that tells them apart may be missing. Identical values can stand only once. Results filed as inconclusive are left out. Activity calls are given as the source filed them. Calls follow the shape of the dose curve; as a rule, active = well fitted curve in the direction sought with a large enough effect; inconclusive = small, poorly fitted or top-dose-only effect, or another doubt; inactive = no such curve, though single readings can be large or run the other way. Where a SMILES comes first, the peptide text is derived from it. Bridges are numbered along the chain shown (N, C = ends). [ ]: non-standard residue; d: D form. The star is where a group is joined. X1 = CC[C@@H](C)[C@@H](N)C1=N[C@H](C(=O)*)CS1; d(aIle) = CC[C@H](C)[C@@H](N)C(=O)O; dOrn = NCCC[C@@H](N)C(=O)O

Assay: qHTS Assay for Identifying Gametocytocidal Compounds (AID 743244);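 also: actives lower the fluorescent signal which means gametocytes are killed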
Conditions: P. falciparum 3D7 stage III-V gametocytes, alamarBlue, 72 h; max response: stronger effect = lower value
Procedure, shortened: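 Compounds are pinned into medium, gametocytes (stage III–V, 3D7, 20,000 cells/well) added, and plates held 72 h at 37 °C in 5% CO2. AlamarBlue follows for 24 h before fluorescence reading.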
% is scaled to controls: 0 for no effect and ±100 for the full control effect.

SMILES	max response
O=P(O)(O)OC[C@H](O)CO	-1.62% (inactive)
NC[C@@H]1CC[C@@H](N)[C@@H](O[C@H]2[C@H](O)[C@@H](O[C@H]3O[C@H](CO)[C@@H](O)[C@H](N)[C@H]3O)[C@H](N)C[C@@H]2N)O1	4.25% (inactive)
N=C(N)n1cccn1	13.6% (inactive)
CCOC(=O)c1cc(-c2ccccc2)nc2ccc(C)cc12	-3.36% (inactive)
CC(C)(C)NCC(O)c1ccc(O)c(CO)n1 (centres undefined)	6.55% (inactive)
CC[C@@H](C)[C@@H](N)C1=N[C@H](C(=O)N[C@@H](CC(C)C)C(=O)N[C@@H](CCC(=O)O)C(=O)N[C@@H](C(=O)N[C@@H]2CCCCNC(=O)[C@@H](CC(N)=O)NC(=O)[C@@H](CC(=O)O)NC(=O)[C@@H](Cc3cnc[nH]3)NC(=O)[C@@H](Cc3ccccc3)NC(=O)[C@@H]([C@H](C)CC)NC(=O)[C@@H](CCCN)NC2=O)[C@@H](C)CC)CS1 (X1-LE[d(aIle)][dK][dOrn][dI][dF][dH][dD][dN]; lactam 4-C)	17.8% (inactive) and -1.65% (inactive)
CC1CCC(NC(=O)N(CCCl)N=O)CC1 (centres undefined)	3.88% (inactive)
NC(=O)CC[C@@H]1NC(=O)[C@H](Cc2ccccc2)NC(=O)[C@H](Cc2ccc(O)cc2)NC(=O)[C@@H](N)CSSC[C@@H](C(=O)N2CCC[C@H]2C(=O)N[C@@H](CCCN=C(N)N)C(=O)NCC(N)=O)NC(=O)[C@H](CC(N)=O)NC1=O	-1.4% (inactive) and -14.5% (inactive)
O=C(O)COc1ccccc1/C=N/NC(=O)c1ccncc1	1.32% (inactive)
CCCCC[C@H](O)/C=C/[C@H]1[C@H](O)CC(=O)[C@@H]1C/C=C\CCCC(=O)O	5.55% (inactive)
CCCCCCCCCCCCCCCCCC[N+](C)(C)CCC[Si](OC)(OC)OC	-8.48% (inactive)
NC(=O)Oc1ccc(Cc2ccccc2)cc1	-7.34% (inactive)
C(=C\c1ccncc1)/c1ccccc1	1.05% (inactive) and -0.436% (inactive)
FCOC(C(F)(F)F)C(F)(F)F	-7.47% (inactive)
Cc1c(Cl)cccc1Nc1ncccc1C(=O)O	-5.77% (inactive)
CC/C(=C(/CC)c1ccc(OP(=O)(O)O)cc1)c1ccc(OP(=O)(O)O)cc1	-1.73% (inactive)
NC(=O)OCC(O)COc1ccc(Cl)cc1 (centres undefined)	9.36% (inactive)

SMILES	max response
CC(=O)Nc1ccc(OC(C)=O)cc1	-5.2% (inactive)
C[C@@H]1O[C@@H]1P(=O)(O)O	-12.6% (inactive)
CC(C)CCCC(C)NC(C)C (centres undefined)	15.9% (inactive)
Cc1cc(C(=O)NCCc2ccc(S(=O)(=O)NC(=O)NN3CCCCCC3)cc2)no1	4.46% (inactive)
O=C(O)CN(CC(=O)O)CC1=CC2C(=CC1=O)Oc1cc(O)c(CN(CC(=O)O)CC(=O)O)cc1C21OC(=O)c2ccccc21 (centres undefined)	5.31% (inactive)
COc1ccc(/C=C/C(=O)O)cc1	-1.23% (inactive)
COc1ccc(C(=O)c2ccc(C)cc2)c(O)c1	-6.86% (inactive)
C=CC1=C(C(=O)O)N2C(=O)[C@@H](NC(=O)/C(=N/OCC(=O)O)c3csc(N)n3)[C@H]2SC1 (stereo in doubt)	-1.34% (inactive)
C[Se]CC[C@H](N)C(=O)O	8.55% (inactive)
CCCCC[C@H](O)/C=C/[C@H]1[C@H](O)CC(=O)[C@@H]1CCCCCCC(=O)O	-10.5% (inactive)
COc1cc(C)c(/C=C/C(C)=C/C=C/C(C)=C/C(=O)O)c(C)c1C	1.95% (inactive)
CC1(C)S[C@@H]2[C@H](NC(=O)C3(N)CCCCC3)C(=O)N2[C@H]1C(=O)O	7.96% (inactive)
CN[C@@H]1[C@@H](O)[C@@H](O[C@@H]2[C@@H](O)[C@H](O[C@H]3O[C@H](CN)[C@@H](O)[C@H](O)[C@H]3O)[C@@H](N)C[C@H]2NC(=O)C(O)CN)OC[C@]1(C)O (some centres undefined)	16.8% (inactive)
CC(C)[C@@H](N)C(=O)O	7.16% (inactive)
CC(C)CN(C[C@@H](O)[C@H](Cc1ccccc1)NC(=O)O[C@@H]1CCOC1)S(=O)(=O)c1ccc(N)cc1	12.1% (inactive)
CCCCCCCCCCCCCC(=O)OCC(COP(=O)([O-])OCC[N+](C)(C)C)OC(=O)CCCCCCCCCCCCC (centres undefined)	8.75% (inactive)
CNC(=O)[C@H](Cc1c[nH]c2ccccc12)NC(=O)[C@@H](CC(=O)NO)CC(C)C	-3.58% (inactive)
